Results on 25 compounds are retold here after PubChem BioAssay AID1445 (SRMLSC, 2008).

Broadly, the inhibition is the drop in the measured response relative to a control, in per cent.

About 910 (0.41%) of roughly 220,000 compounds were called active.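 How the source made its calls: active means primary inhibition above the hit cutoff, then over 50% inhibition at one or more dose response concentrations (cut at about 23% in these data, passing the limit was not always enough); inconclusive means conflicting primary data, or primary hits not chosen for dose response; inactive means low primary inhibition, or under 50% at every dose.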 Only a selection was taken, and actives are over-represented in it overall. Entries with a potency or affinity are not part of this list.

Aminopeptidase N (Plasmodium falciparum (isolate 3D7)), sequence (O96935 whole entry, looked up): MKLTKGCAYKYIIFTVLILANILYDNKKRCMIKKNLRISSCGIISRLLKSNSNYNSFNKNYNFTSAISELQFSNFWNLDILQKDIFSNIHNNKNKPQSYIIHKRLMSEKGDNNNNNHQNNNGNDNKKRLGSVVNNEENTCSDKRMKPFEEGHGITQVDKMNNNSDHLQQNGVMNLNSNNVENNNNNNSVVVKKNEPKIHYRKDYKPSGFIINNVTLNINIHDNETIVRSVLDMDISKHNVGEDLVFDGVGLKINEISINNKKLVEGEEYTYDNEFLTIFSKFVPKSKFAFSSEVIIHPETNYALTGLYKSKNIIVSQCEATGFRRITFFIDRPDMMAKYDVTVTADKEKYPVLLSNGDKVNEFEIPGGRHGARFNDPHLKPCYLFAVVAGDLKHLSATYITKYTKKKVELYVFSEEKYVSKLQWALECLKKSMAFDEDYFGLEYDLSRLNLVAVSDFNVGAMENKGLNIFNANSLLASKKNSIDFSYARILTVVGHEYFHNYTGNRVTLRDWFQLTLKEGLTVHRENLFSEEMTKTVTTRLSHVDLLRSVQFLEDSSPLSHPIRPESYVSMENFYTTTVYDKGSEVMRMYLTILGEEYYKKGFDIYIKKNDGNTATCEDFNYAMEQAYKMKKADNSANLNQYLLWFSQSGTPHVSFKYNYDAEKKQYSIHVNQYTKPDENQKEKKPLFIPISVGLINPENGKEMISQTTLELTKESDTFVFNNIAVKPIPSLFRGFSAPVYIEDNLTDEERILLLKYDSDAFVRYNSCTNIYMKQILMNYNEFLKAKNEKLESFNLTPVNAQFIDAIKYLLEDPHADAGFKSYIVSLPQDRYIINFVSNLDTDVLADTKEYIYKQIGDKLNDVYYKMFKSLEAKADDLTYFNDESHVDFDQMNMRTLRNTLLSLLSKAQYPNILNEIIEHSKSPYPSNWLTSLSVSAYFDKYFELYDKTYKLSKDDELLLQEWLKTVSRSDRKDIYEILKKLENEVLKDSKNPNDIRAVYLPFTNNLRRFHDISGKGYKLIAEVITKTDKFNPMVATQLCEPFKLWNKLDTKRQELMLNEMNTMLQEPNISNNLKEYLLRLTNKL

The assay concerns the target Aminopeptidase N (Plasmodium falciparum (isolate 3D7)) (UniProt O96935). As to the kind of experiment: P. falciparum M1AAP inhibitors, biochemical, fluorogenic H-Leu-NHMec substrate, 1536-well (AID 1445).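 Further: plate controls were DMSO full reaction for no effect and no enzyme background for full effect.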 Conditions: recombinant M1AAP, H-Leu-NHMec fluorogenic kinetic assay; at 30 µM, active compounds read high unless noted.
As for `CCC(=O)Nc1nc(C)c(-c2csc(Nc3ccc(S(=O)(=O)Nc4cc(C)on4)cc3)n2)s1`, the inhibition is 6.43% (inactive). Take `CC(C(=O)Nc1ccc(N2CCOCC2)cc1)N1C(=O)c2ccccc2C1=O` (stereo not given): the inhibition is 4.39% (inactive). For the compound `COc1ccccc1CNC(=O)CN1CCC(NC(=O)c2ccccc2F)CC1`, the inhibition is 8.21% (inactive). To `NNC(=O)c1cc2c(s1)-c1cc(Cl)ccc1SC2` belongs 3.34% (inactive); to `COc1ccc(OC)c(S(=O)(=O)N2CCC(C(=O)NCCc3ccccc3)CC2)c1`, -0.81% (inactive). To `Cc1cccc(Nc2nc(N)nc(CN3CCN(C)CC3)n2)c1` belongs 9.59% (inactive); to `Cc1ccc(CNC(=O)CN(CCc2ccccc2)S(C)(=O)=O)cc1`, 1.36% (inactive); to `O=C(O)CSc1nnc(-c2ccccc2O)n1Cc1ccccc1`, 6.98% (inactive). For `COc1ccc(NC(C)=O)cc1S(=O)(=O)N1CCN(C/C=C/c2ccccc2)CC1` the value was 2.09% (inactive); for `CC(C)Oc1ccc2c3c(c(=O)oc2c1)CCC3`, 3.02% (inactive).

With `COc1cccc(Cn2nnc(C(=O)Nc3cc(C)ccc3OC)c2N)c1`, the inhibition is 7.36% (inactive). Take `COc1ccc(C2=NOC(C(=O)Nc3cc(C)on3)C2)cc1OC` (stereo not given): the inhibition is 9.84% (inactive).

For `CCn1c(CCNC(=O)c2cccs2)nnc1SCC(=O)Nc1ccc(Cl)cc1`, the inhibition was 2.16% (inactive). For `C=CCOC(=O)c1cc(-c2ccc(/C=C3\C(=O)NC(=O)C(C#N)=C3C)o2)ccc1Cl`, the inhibition is 46.9% (active). For `CC(=O)Nc1ccccc1-c1nc2ccc(C(=O)N3CCN(c4cc(C)ccc4C)CC3)cc2[nH]c1=O` the value was 4.66% (inactive); for `COc1ccccc1C(=O)N1CCN(Cc2cn[nH]c2-c2ccc(F)cc2F)CC1`, 3.76% (inactive); for `Cc1cc(C)n(CC(=O)N/N=C/c2cc([N+](=O)[O-])ccc2O)n1`, 31.6% (inactive).

With `COC(=O)CNC(=O)C(C)NC(=O)OCc1ccccc1` (stereo not given), the inhibition is 3.83% (inactive).

For `O=C(O)c1cc(-c2ccc(/C=C3\NC(=O)N(c4ccccc4)C3=O)o2)ccc1Cl`, the inhibition is 18.7% (inactive). With `COC(=O)c1ccc(CSc2nc3c(c(=O)n2-c2ccccc2)SCC3)o1`, the inhibition is 5.07% (inactive). As to `Cc1oc2c(cc(NS(=O)(=O)c3cccs3)c3ccccc32)c1C(=O)OC(C)C`, the inhibition was 3.76% (inactive). `Cc1c(N2C(=O)/C(=C\c3ccccc3O)SC2=S)c(=O)n(-c2ccccc2)n1C`: the inhibition was 13% (inactive). Take `O=C(CSc1nnc(-c2ccccc2)n1Cc1ccccc1)NNC(=O)c1ccccc1O`: the inhibition was 16.1% (inactive). On to `Cc1ccccc1-n1c(SC/C(O)=C(\C#N)c2nc3ccccc3[nH]2)nnc1-c1ccncc1`, for which the inhibition was 13.8% (inactive). To `CC(C)c1ccc(C(N)=S)cc1` belongs 4.59% (inactive).
